Screens deposited in PubChem BioAssay by National Center for Advancing Translational Sciences (NCATS).
This is a sample that favours compounds with a hit; in the whole collection about 11% have one here.
Luciferase inh – Firefly luciferase inhibition profiling of diverse chemical library using quantitative high-throughput screening. Luciferin 4-monooxygenase (Photinus pyralis), P08659. purified P. pyralis luciferase, luminescence, biochemical. Potency, µM (top dose mostly 115 µM), actives largely listed as inhibitors. 76,000 tested, 2.5% active; further: nearly all actives have a fitted effect of over 65% in size
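Luminescence read by CCD imager after adding enzyme (10nM final) to wells holding compound, titrated in qHTS. Substrates 10uM each D-luciferin and ATP; buffer 50mM Tris acetate pH 7.5, 10mM Mg acetate, Tween-20, BSA.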
NIH3T3 tox – Cytotoxic Profiling in NIH 3T3 Cell Line of Diverse Libraries Using Quantitative High-Throughput Screening | Potency, µM (series often up to 96.7 µM), usual class: inhibitors | NIH 3T3 viability, CellTiter-Glo ATP luminescence, 48-72 h | 94,000 tested, 4.3% active | AID 1345082, 2018; further: nearly all actives have a fitted effect of over 55% in size
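Luminescent ATP readout (CellTiter-Glo, 10 min RT) after 48 or 72 hr compound exposure of NIH 3T3 cells seeded at 400 cells/well in 1536-well format; quantitative HTS.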
HEK cytotox – Cytotoxic Profiling in HEK 293 Cell Line of Diverse Libraries Using Quantitative High-Throughput Screening | Potency, µM (doses to about 115 µM), most hits filed as inhibitors | HEK 293 viability, ATP luminescence (CellTiter-Glo), 48-72 h | 94,000 tested, 6.6% active; further: nearly all actives have a fitted effect of over 60% in size
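CellTiter-Glo luminescence (cellular ATP) was read after 48 or 72 hr of compound exposure at 37 degree Celsius. Cells were HEK 293 plated at 250 cells/well.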
hNpr1 antagonist – Natriuretic polypeptide receptor (hNpr1) antagonism - Primary qHTS. 76,000 tested, 1.6% active. HEK293 hNpr1 GloSensor cGMP, ANP-stimulated luminescence. Potency, µM (titrated, usually from 46.3 µM), actives largely listed as inhibitors. AID 1347048, 2019; calls by dose curve; further: nearly all actives have a fitted effect of over 60% in size
Target sequence (P16066 whole entry, looked up): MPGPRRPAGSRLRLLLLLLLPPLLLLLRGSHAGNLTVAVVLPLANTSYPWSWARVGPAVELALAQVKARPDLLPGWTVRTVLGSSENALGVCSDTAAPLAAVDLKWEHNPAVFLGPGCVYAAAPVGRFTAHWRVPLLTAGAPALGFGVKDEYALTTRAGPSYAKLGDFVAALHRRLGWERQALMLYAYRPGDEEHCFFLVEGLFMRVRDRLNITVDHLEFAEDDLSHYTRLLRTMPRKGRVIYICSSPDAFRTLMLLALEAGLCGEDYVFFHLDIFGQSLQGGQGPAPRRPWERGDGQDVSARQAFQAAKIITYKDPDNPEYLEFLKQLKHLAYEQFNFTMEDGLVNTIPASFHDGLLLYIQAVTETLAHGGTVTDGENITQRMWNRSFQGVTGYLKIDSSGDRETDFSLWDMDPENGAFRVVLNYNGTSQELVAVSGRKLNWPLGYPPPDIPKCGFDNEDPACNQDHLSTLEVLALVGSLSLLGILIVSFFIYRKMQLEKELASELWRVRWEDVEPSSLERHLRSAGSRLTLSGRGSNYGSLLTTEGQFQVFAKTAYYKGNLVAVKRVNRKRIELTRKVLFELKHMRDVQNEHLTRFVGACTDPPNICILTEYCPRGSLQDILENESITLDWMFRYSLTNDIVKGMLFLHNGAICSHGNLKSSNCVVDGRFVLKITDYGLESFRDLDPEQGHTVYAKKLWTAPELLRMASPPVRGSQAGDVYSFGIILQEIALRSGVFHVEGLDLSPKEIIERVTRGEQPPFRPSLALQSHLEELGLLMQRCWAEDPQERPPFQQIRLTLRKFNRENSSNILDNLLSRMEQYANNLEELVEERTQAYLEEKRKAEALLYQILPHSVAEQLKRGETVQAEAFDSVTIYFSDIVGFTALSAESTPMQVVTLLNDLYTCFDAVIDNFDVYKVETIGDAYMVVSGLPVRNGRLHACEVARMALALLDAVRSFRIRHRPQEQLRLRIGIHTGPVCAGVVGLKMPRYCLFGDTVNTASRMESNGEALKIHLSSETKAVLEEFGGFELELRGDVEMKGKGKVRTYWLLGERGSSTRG
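Compound pre-incubated 30 min at room temperature on GloSensor-loaded HEK293 cells stably carrying hNpr1 and the pGS-40F cGMP biosensor. Stimulation uses hNppA at 0.1 nM final; luminescence is taken at baseline and 20 min post-agonist.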
A number is an active result; n = inactive; u = inconclusive; x = not tested or not shown; ! = not active in a repeat. Unless noted, the call rests on the fitted dose curve; in most records, active means well fitted curve in the direction sought with a large enough effect; inconclusive means small, poorly fitted or top-dose-only effect, or another doubt; inactive means no such curve, though single readings can be large; an effect the other way counts as inactive or inconclusive.

SMILES | Luciferase inh | NIH3T3 tox | HEK cytotox | hNpr1 antagonist
COc1ccc(CN2CCc3nc(C(=O)Nc4ccccc4)oc3CC2)cc1 | 20µM | u | u | 25.1µM
CC(=O)c1ccc(NC(=O)O[C@@H]2CO[C@H]3[C@@H]2OC[C@@H]3NC(=S)NC2CCCCC2)cc1 | n | n | 79.4µM | n
CN1C(=O)c2cccn2CC1C(=O)NCCCN1CCc2ccccc2C1 (centres undefined) | n | n | n | n
N#Cc1cccnc1-c1ccc(C(=O)O)cc1 | x | n | n | x
COc1ccccc1NC(=O)NCC1CCN(Cc2cccnc2)C1 (centres undefined) | n | n | n | n
O=C(NC1CC1)c1ccccc1OC1CN(Cc2cccc(F)c2)C1 | n | n | u | n
Cc1nn2c(c1-c1ccccc1OCc1ccccc1)N(C(=O)C(C)C)CCC2 | n | 89µM | 32µM | n
O=C(c1ccc(Cl)cc1)N1CCOC(CN(C(=O)c2ccc(F)cc2)C2CCCC2)C1 (centres undefined) | n | u | 44.7µM | n
Cc1ccc(S(=O)(=O)N2CC[C@H](c3nc4ccccc4[nH]3)C2)cc1 | n | 89.1µM | u | n
COc1ccnc(-c2nnc3ccc(N(C)c4ccccc4)nn23)c1 | n | 20µM | 44.7µM | n
O=C(C1CCCN(Cc2cccc(-c3cccs3)c2)C1)N1CCC(c2ccccc2)CC1 (centres undefined) | x | 40µM | 45µM | x
Cc1nn(-c2ccccc2)c2c1C(C(C)C)N(C1CN(C(=O)Cc3ccccc3)C1)C2=O (centres undefined) | x | u | 50µM | x
CCNC(=O)N(C1CC1)C1CCOC2(CCN(C(=O)COc3ccc(F)cc3)CC2)C1 (centres undefined) | n | n | n | n
CC(C)CN1CCCC(c2nc3ccc(F)cc3c(=O)[nH]2)C1 (centres undefined) | n | 32µM | 25µM | n
COc1ccc(-c2noc([C@@H]3CCCN3C3CCCCC3)n2)cn1 | n | u | u | n
O=C(Nc1ccccc1F)N1CCCCCC1c1nc(-c2cccnc2)no1 (centres undefined) | n | n | u | n
COCCCn1c(=O)c(C(=O)NCCc2ccc(OC)cc2)nc2cccnc21 | x | n | n | x
COC(=O)CNC(=O)c1nc2cccnc2n(-c2ccccc2OC)c1=O | x | n | n | x
Cc1ccc(C2Cn3nnc(C(=O)N4CCC(C(=O)NC5CCc6ccccc65)CC4)c3CO2)cc1 (centres undefined) | u | u | u | n
Cn1ncc2c(C(=O)NCc3cccc(C(F)(F)F)c3)cc(-c3ccsc3)nc21 | x | u | 28.2µM | x
Cc1nn2c(c1-c1ccccc1[S+](C)(=O)[O-])N(C(=O)c1ccccc1)CCC2 | n | u | n | n
COc1ccc(NC(=O)c2ccc3c(c2)OCCN(c2ccccc2)C3)cn1 | n | u | u | u
CN1Cc2ccc(NCc3ccccc3)nc2C(C)(C(=O)NCCOc2ccccc2)C1 (centres undefined) | 63.1µM | u | u | u
Cc1ccc(C2Cn3nnc(C(=O)NC4CCCCCC4)c3CO2)cc1 (centres undefined) | n | u | u | n
Oc1ccccc1CN1CCOC[C@H]1c1ncc(-c2ccc(F)cc2F)[nH]1 | n | u | 79.4µM | n
SMILES | Luciferase inh | NIH3T3 tox | HEK cytotox | hNpr1 antagonist
C[S+](=O)([O-])c1ccc(-c2ncc3c(n2)OCCN(c2ccccc2)C3=O)cc1 | u | u | u | n
COc1ccc(CCN2CCC(CN(C)Cc3nc(C(C)C)cs3)CC2)cc1 | n | u | 31.6µM | n
CCOc1ccc(C(=O)Nc2cccc(-c3nnc4n3CCCC4)c2)cc1 | 25µM | u | u | n
CN1C(=O)c2cccn2CC1C(=O)N1CCN(c2ccccn2)CC1 (centres undefined) | x | n | n | x
COc1cccc(CN2CC(O)CN(C(=O)c3cccc(C(F)(F)F)c3)CC2=O)c1OC (centres undefined) | x | n | u | x
Cn1ccc2c(C(=O)NCc3cccnc3)nc(-c3ccccc3)cc21 | n | u | u | u
O=C(C1CCCCN1Cc1ccc(-c2ccsc2)cc1)N1CCCC1 (centres undefined) | x | n | u | x
CN(Cc1cnc2ccccn12)C(=O)c1cc(COc2ccc(F)cc2F)on1 | n | u | u | u
O=C(c1cccs1)N1CCC(Cc2nc(C3CC3)n[nH]2)CC1 | n | n | n | n
COc1cccc(O)c1CN1CCC2(CC1)Cc1ccccc1CNC2=O | x | n | n | x
Cc1ccc([S+](=O)([O-])N2CCN(CCCn3nc4n(c3=O)CCCC4)CC2)cc1 | x | n | n | x
O=C(O)CCn1ncc2cc(OC3CCN(C(=O)COc4ccccc4)CC3)ccc21 | n | 50.1µM | n | n
Cc1noc2c(-c3cccnc3NC3CCC(O)CC3)cc(-c3ccccc3)nc12 (centres undefined) | n | u | u | n
CNC(=O)[C@@H]1C[C@@H](n2cc(CNC(=O)Nc3ccc(Cl)cc3C)nn2)CN1 | n | n | 35µM | n
Cc1cc(C(=O)NC2CC2)c2c(C3CCNCC3)noc2n1 | x | n | n | x
COc1ccc(-c2cc(-c3cnn(C)c3)cn3cncc23)cc1 | n | 35µM | u | n
COc1cccc(NC(=O)[C@@H]2C[C@H](c3ccc(F)cc3)N(Cc3csc(C)n3)C2)c1 | n | u | 63.1µM | n
COC(=O)c1ccc(CN2C(=O)[C@@H]3C[C@@H](O)CN3C3(CN(Cc4ccc(OC)c5ccccc45)C3)C2=O)cc1 | n | 79.4µM | u | n
CN1CCc2c([nH]c3ccccc23)C12CCN(C(=O)c1cn(C)cn1)CC2 | n | n | n | n
CC(C)CNC(=O)N1CCc2nc(-c3ccccc3)[nH]c2C1 | x | n | n | x
Cc1nc2c(c(-c3ccc(O)cc3)n1)CN(C(=O)C1CCCC1)CC2 | n | u | 39.8µM | n
COc1cccc(NC(=O)c2cnc3c(c2)N(Cc2ccccc2)CCC3)c1 | n | u | u | n
COc1ccc(-c2c(C(=O)NC3CCCCCC3)nc3sccn23)cc1 | x | n | 44.7µM | x
COc1ccc(Cl)cc1C(C(=O)O)N1CCCN(c2ncccn2)CC1 (centres undefined) | n | n | n | n
CCOCC(=O)N1CCCN(S(C)(=O)=O)c2ccccc21 | n | n | n | n
CC(=O)NCCNC(=O)c1cccc(-c2ccc(C(F)(F)F)cc2)c1 | x | n | n | x
CNC(=O)c1cc(C2CC2)nc2onc(C3CCN(C(=O)c4ccc(F)cc4)C3)c12 (centres undefined) | x | n | u | x
O=C(c1ccc(-c2ncc3cnc(-c4cccc(F)c4)cn23)cc1)N1CC(O)C1 | n | u | u | n
CC(=O)Nc1ccc(C(=O)NC2CCN(c3cc(-c4ccc(Cl)cc4)[nH]n3)CC2)cc1 | n | 22µM | 32µM | n
